From the supplement of paper PMC9694430 come the findings set out here.

The structures appear in SMILES notation.

One test deals with LOC_OS01G14860-cb001. In words: thermal shift delta Tm vs DMSO control; higher = stronger stabilization (binding). Conditions: 12.5 µM; protein concentration 2 µM. The method in brief: (§1)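 Rice kinase domain constructs were expressed in E. coli, purified, and tested by differential scanning fluorimetry with compound added in DMSO. Each well of a 96-well plate held 19.5 μl of 2 μM kinase in 100 mM potassium phosphate pH 7.5, 150 mM NaCl, 10% glycerol and 5 × SYPRO Orange, and fluorescence was read from 25°C to 95°C at 0.05°C/s. The melting temperature shift is the mean of triplicates, taken against protein with DMSO alone after Boltzmann fitting.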
Take `Oc1c2ccccc2c2c3c(cccc13)N=N2`: the “thermal shift delta Tm” value is 2.06 °C.

Turning to `CSc1cccc(Nc2ncc3cc(-c4c(Cl)cccc4Cl)c(=O)n(C)c3n2)c1`, the “thermal shift delta Tm” value worked out at 0.06 °C.

With `COc1cc(Nc2ncc(F)c(Nc3ccc4c(n3)NC(=O)C(C)(C)O4)n2)cc(OC)c1OC` [R406 (free base)], the “thermal shift delta Tm” value was found to be 5.16 °C.

Take `Cc1cn(-c2cc(NC(=O)c3ccc(C)c(Nc4nccc(-c5cnccn5)n4)c3)cc(C(F)(F)F)c2)cn1` [Radotinib]: the “thermal shift delta Tm” value was found to be 0.52 °C.

Consider `CN1CCN(Cc2ccc(-c3cnc4[nH]cc(-c5ccc6[nH]ccc6c5)c4c3)cc2)CC1`, for which the “thermal shift delta Tm” value stood at 4.87 °C.

For `CONC(=O)c1ccccc1Nc1cc(Nc2cc(C)nn2C(C)C)ncc1Cl`, the “thermal shift delta Tm” value worked out at 0.66 °C.

As to `CNC(=O)c1cc(Oc2ccc(NC(=O)Nc3ccc(Cl)c(C(F)(F)F)c3)c(F)c2)ccn1` [Regorafenib (BAY 73-4506)], the “thermal shift delta Tm” value was determined as 2.04 °C.

As for `c1cc(-c2cnn3cc(-c4ccc(OCCN5CCCCC5)cc4)cnc23)ccn1` [Dorsomorphin 2HCl], the “thermal shift delta Tm” value amounted to 2.59 °C.

Consider `CCCCCCCCCC(=O)CC(O)S(=O)(=O)O` (centres undefined) [Sodium Houttuyfonate], for which the “thermal shift delta Tm” value was found to be 0.44 °C.

Regarding `CC(C)[C@H](CO)Nc1nc(Nc2cccc(Cl)c2)c2ncn(C(C)C)c2n1` [Purvalanol A], the “thermal shift delta Tm” value turned out to be 1.34 °C.

As for `COc1ccc(Cl)c(Nc2nc3ccccc3nc2NS(=O)(=O)c2cccc(NC(=O)C(C)(C)N)c2)c1` [Pilaralisib (XL147)], the “thermal shift delta Tm” value came to 1.53 °C.

In the case of `CC(C)Oc1ccc(-c2nn([C@@H](C)c3oc4ccc(F)cc4c(=O)c3-c3cccc(F)c3)c3ncnc(N)c23)cc1F`, the “thermal shift delta Tm” value was 0.59 °C.

As for `O=C(/C=C/c1ccc2ccccc2n1)c1ccncc1`, the “thermal shift delta Tm” value was 1.08 °C.

In the case of `CC(C)(O)CC(=O)NCCn1ccc2ncnc(Nc3ccc(Oc4cccc(C(F)(F)F)c4)c(Cl)c3)c21`, the “thermal shift delta Tm” value worked out at 1.32 °C.

As to `CCOC(=O)c1cnc2ccc(-c3cncc(NS(=O)(=O)c4ccccc4)c3)cn12`, the “thermal shift delta Tm” value came out at 0.13 °C.

With `N#Cc1c(NC(=O)c2cccc3ccccc23)sc2c1CCCC2` [JNK Inhibitor IX], the “thermal shift delta Tm” value is -0.15 °C.

Regarding `CN(C)Cc1cccc(N=C(c2ccccc2)c2c(O)[nH]c3cc(C(=O)N(C)C)ccc23)c1`, the “thermal shift delta Tm” value was determined as 0.13 °C.

With `O=c1c(-c2ccc(O)cc2)coc2cc(O)cc(O)c12` [Genistein], the “thermal shift delta Tm” value came out at 1.11 °C.

Turning to `CCn1c2ccccc2c2cc(Nc3ccnc(NCCCN4CCOCC4)n3)ccc21`, the “thermal shift delta Tm” value came to 0.53 °C.

As for `N#CC(=C(/N)Sc1ccccc1N)/C(C#N)=C(\N)Sc1ccccc1N`, the “thermal shift delta Tm” value came to 0.53 °C.

`CCN(CC)CCCC(C)Nc1nc(C)cc(Nc2ccc3nc(C)cc(N)c3c2)n1` (centres undefined): the “thermal shift delta Tm” value stood at 0.18 °C.

For `c1cn2cc(-c3ccc4cn[nH]c4c3)nc(Nc3ccc(N4CCOCC4)cc3)c2n1` [Entospletinib (GS-9973)], the “thermal shift delta Tm” value is 1.77 °C.

As for `C[C@H]1CNC(=O)c2cnn3ccc(nc23)N[C@H](C)c2cc(F)ccc2O1`, the “thermal shift delta Tm” value is 0.3 °C.

In the case of `CC(C)c1cnn2c(NCc3ccccc3)cc(NCCCCCCN)nc12`, the “thermal shift delta Tm” value amounted to 0.11 °C.

In the case of `C=CC(=O)Nc1cccc(Nc2nc(Nc3ccc(NC4CN(CCF)C4)cc3OC)ncc2C(F)(F)F)c1`, the “thermal shift delta Tm” value amounted to 0.1 °C.

In the case of `CNC(=O)CN1CCC(Oc2cc3c(Nc4cccc(Cl)c4F)ncnc3cc2OC)CC1` [Sapitinib (AZD8931)], the “thermal shift delta Tm” value worked out at 0.2 °C.

In the case of `C=CC(=O)Nc1cccc(Nc2nc(Nc3ccc(N4CCN(C(C)=O)CC4)cc3OC)ncc2C(F)(F)F)c1` [Rociletinib (CO-1686, AVL-301)], the “thermal shift delta Tm” value worked out at 0.68 °C.

With `O=C(c1ccc(/C=C/c2n[nH]c3ccccc23)cc1)N1CCNCC1`, the “thermal shift delta Tm” value came out at 1.8 °C.

On to `Cc1ccc(NC(=O)c2ccc(CN3CCN(C)CC3)cc2)cc1Nc1nc(-c2cccnc2)cs1` [Masitinib (AB1010)], for which the “thermal shift delta Tm” value came to 0.16 °C.

As to `N#Cc1c(O)c2c(-c3ccc(-c4ccccc4O)cc3)csc2[nH]c1=O`, the “thermal shift delta Tm” value turned out to be 0.8 °C.

`CN1CC[C@H](c2c(O)cc(O)c3c(=O)cc(-c4ccccc4Cl)oc23)[C@H](O)C1` [Flavopiridol (Alvocidib)]: the “thermal shift delta Tm” value is 4.54 °C.

Take `Cc1cnc(Nc2ccc(OCCN3CCCC3)cc2)nc1Nc1cccc(S(=O)(=O)NC(C)(C)C)c1`: the “thermal shift delta Tm” value stood at 1.28 °C.

For the compound `C[C@@H](Oc1ccc2[nH]nc(/C=C/c3cnn(CCO)c3)c2c1)c1c(Cl)cncc1Cl`, the “thermal shift delta Tm” value was determined as 5.34 °C.

On to `Nc1cccc(-c2cc3c(Oc4cccc(O)c4)ncnc3[nH]2)c1`, for which the “thermal shift delta Tm” value is 4.88 °C.

With `CN1CCC(COc2cnc(-c3cccc(Cn4nc(-c5cccc(C#N)c5)ccc4=O)c3)nc2)CC1`, the “thermal shift delta Tm” value is 0.03 °C.

Turning to `C[C@H](Nc1ncnc2nc[nH]c12)c1cc2cccc(Cl)c2c(=O)n1-c1ccccc1` [Duvelisib (IPI-145, INK1197)], the “thermal shift delta Tm” value amounted to 0.37 °C.

As for `CCCCNc1ncc(C(=O)NCc2ccc(-n3ccnc3)cc2)c(NC2CCC(O)CC2)n1` (centres undefined), the “thermal shift delta Tm” value worked out at 4.73 °C.

In another test the test system is LOC_OS01G21960-cb002. The description is as above. Conditions: 12.5 µM; protein concentration 2 µM. The gist of the method:
as §1
On to `Oc1c2ccccc2c2c3c(cccc13)N=N2`, for which the “thermal shift delta Tm” value was 2.7 °C.

In the case of `CSc1cccc(Nc2ncc3cc(-c4c(Cl)cccc4Cl)c(=O)n(C)c3n2)c1`, the “thermal shift delta Tm” value came out at 0.55 °C.

For the compound `COc1cc(Nc2ncc(F)c(Nc3ccc4c(n3)NC(=O)C(C)(C)O4)n2)cc(OC)c1OC` [R406 (free base)], the “thermal shift delta Tm” value was 4.15 °C.

On to `Cc1cn(-c2cc(NC(=O)c3ccc(C)c(Nc4nccc(-c5cnccn5)n4)c3)cc(C(F)(F)F)c2)cn1` [Radotinib], for which the “thermal shift delta Tm” value turned out to be 0.96 °C.

Take `CN1CCN(Cc2ccc(-c3cnc4[nH]cc(-c5ccc6[nH]ccc6c5)c4c3)cc2)CC1`: the “thermal shift delta Tm” value worked out at 4.44 °C.

In the case of `CONC(=O)c1ccccc1Nc1cc(Nc2cc(C)nn2C(C)C)ncc1Cl`, the “thermal shift delta Tm” value turned out to be 0.75 °C.

For the compound `CNC(=O)c1cc(Oc2ccc(NC(=O)Nc3ccc(Cl)c(C(F)(F)F)c3)c(F)c2)ccn1` [Regorafenib (BAY 73-4506)], the “thermal shift delta Tm” value came out at 0.87 °C.

For `c1cc(-c2cnn3cc(-c4ccc(OCCN5CCCCC5)cc4)cnc23)ccn1` [Dorsomorphin 2HCl], the “thermal shift delta Tm” value turned out to be 3 °C.

For the compound `CCCCCCCCCC(=O)CC(O)S(=O)(=O)O` (centres undefined) [Sodium Houttuyfonate], the “thermal shift delta Tm” value came out at 0.8 °C.

For `CC(C)[C@H](CO)Nc1nc(Nc2cccc(Cl)c2)c2ncn(C(C)C)c2n1` [Purvalanol A], the “thermal shift delta Tm” value worked out at 2.18 °C.

`COc1ccc(Cl)c(Nc2nc3ccccc3nc2NS(=O)(=O)c2cccc(NC(=O)C(C)(C)N)c2)c1` [Pilaralisib (XL147)]: the “thermal shift delta Tm” value is 0.73 °C.

`CC(C)Oc1ccc(-c2nn([C@@H](C)c3oc4ccc(F)cc4c(=O)c3-c3cccc(F)c3)c3ncnc(N)c23)cc1F`: the “thermal shift delta Tm” value is 0.77 °C.

For `O=C(/C=C/c1ccc2ccccc2n1)c1ccncc1`, the “thermal shift delta Tm” value was found to be 2.15 °C.

Turning to `CC(C)(O)CC(=O)NCCn1ccc2ncnc(Nc3ccc(Oc4cccc(C(F)(F)F)c4)c(Cl)c3)c21`, the “thermal shift delta Tm” value worked out at 1.64 °C.

Take `CCOC(=O)c1cnc2ccc(-c3cncc(NS(=O)(=O)c4ccccc4)c3)cn12`: the “thermal shift delta Tm” value was found to be 1.06 °C.

For `N#Cc1c(NC(=O)c2cccc3ccccc23)sc2c1CCCC2` [JNK Inhibitor IX], the “thermal shift delta Tm” value is 0.78 °C.

On to `CN(C)Cc1cccc(N=C(c2ccccc2)c2c(O)[nH]c3cc(C(=O)N(C)C)ccc23)c1`, for which the “thermal shift delta Tm” value was 0.52 °C.

For the compound `O=c1c(-c2ccc(O)cc2)coc2cc(O)cc(O)c12` [Genistein], the “thermal shift delta Tm” value came out at 0.55 °C.

Turning to `CCn1c2ccccc2c2cc(Nc3ccnc(NCCCN4CCOCC4)n3)ccc21`, the “thermal shift delta Tm” value amounted to 0.58 °C.

As for `N#CC(=C(/N)Sc1ccccc1N)/C(C#N)=C(\N)Sc1ccccc1N`, the “thermal shift delta Tm” value turned out to be 0.18 °C.

With `CCN(CC)CCCC(C)Nc1nc(C)cc(Nc2ccc3nc(C)cc(N)c3c2)n1` (centres undefined), the “thermal shift delta Tm” value was 0.15 °C.

Turning to `c1cn2cc(-c3ccc4cn[nH]c4c3)nc(Nc3ccc(N4CCOCC4)cc3)c2n1` [Entospletinib (GS-9973)], the “thermal shift delta Tm” value is 1.76 °C.

Consider `C[C@H]1CNC(=O)c2cnn3ccc(nc23)N[C@H](C)c2cc(F)ccc2O1`, for which the “thermal shift delta Tm” value amounted to 1.05 °C.

For `CC(C)c1cnn2c(NCc3ccccc3)cc(NCCCCCCN)nc12`, the “thermal shift delta Tm” value amounted to 0.56 °C.

Consider `C=CC(=O)Nc1cccc(Nc2nc(Nc3ccc(NC4CN(CCF)C4)cc3OC)ncc2C(F)(F)F)c1`, for which the “thermal shift delta Tm” value turned out to be 0.07 °C.

As to `CNC(=O)CN1CCC(Oc2cc3c(Nc4cccc(Cl)c4F)ncnc3cc2OC)CC1` [Sapitinib (AZD8931)], the “thermal shift delta Tm” value was 0.31 °C.

Turning to `C=CC(=O)Nc1cccc(Nc2nc(Nc3ccc(N4CCN(C(C)=O)CC4)cc3OC)ncc2C(F)(F)F)c1` [Rociletinib (CO-1686, AVL-301)], the “thermal shift delta Tm” value turned out to be 0.5 °C.

For the compound `O=C(c1ccc(/C=C/c2n[nH]c3ccccc23)cc1)N1CCNCC1`, the “thermal shift delta Tm” value came to 2.42 °C.

Consider `Cc1ccc(NC(=O)c2ccc(CN3CCN(C)CC3)cc2)cc1Nc1nc(-c2cccnc2)cs1` [Masitinib (AB1010)], for which the “thermal shift delta Tm” value was found to be 0.26 °C.

As for `N#Cc1c(O)c2c(-c3ccc(-c4ccccc4O)cc3)csc2[nH]c1=O`, the “thermal shift delta Tm” value is 1.72 °C.

With `CN1CC[C@H](c2c(O)cc(O)c3c(=O)cc(-c4ccccc4Cl)oc23)[C@H](O)C1` [Flavopiridol (Alvocidib)], the “thermal shift delta Tm” value came to 1.94 °C.

In the case of `Cc1cnc(Nc2ccc(OCCN3CCCC3)cc2)nc1Nc1cccc(S(=O)(=O)NC(C)(C)C)c1`, the “thermal shift delta Tm” value was determined as 2.52 °C.

Take `C[C@@H](Oc1ccc2[nH]nc(/C=C/c3cnn(CCO)c3)c2c1)c1c(Cl)cncc1Cl`: the “thermal shift delta Tm” value worked out at 3.51 °C.

For the compound `Nc1cccc(-c2cc3c(Oc4cccc(O)c4)ncnc3[nH]2)c1`, the “thermal shift delta Tm” value was found to be 1.92 °C.

On to `CN1CCC(COc2cnc(-c3cccc(Cn4nc(-c5cccc(C#N)c5)ccc4=O)c3)nc2)CC1`, for which the “thermal shift delta Tm” value stood at 0.05 °C.

With `C[C@H](Nc1ncnc2nc[nH]c12)c1cc2cccc(Cl)c2c(=O)n1-c1ccccc1` [Duvelisib (IPI-145, INK1197)], the “thermal shift delta Tm” value came to 0.25 °C.

For `CCCCNc1ncc(C(=O)NCc2ccc(-n3ccnc3)cc2)c(NC2CCC(O)CC2)n1` (centres undefined), the “thermal shift delta Tm” value is 1.72 °C.
